# Assay results as given in PubChem BioAssay (NCI).
# Compounds without any hit were thinned out: in the full panel of roughly 83,000, 20% have a hit.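 Interpretation: 100, growth as untreated; towards 0, rising growth inhibition; 0, no net growth; 0 to -100, cell death. Compounds scoring below 10 were considered active.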 Calls of active or inactive are those of the source.
# System: HL-60(TB) leukemia
# Test: NCI-60 one-dose screen, 48 h (100 = growth as untreated, 0 = no growth, -100 = all killed)
# Details: 10 µM unless noted
row,SMILES,growth
1,O=C1/C(=C/c2ccccc2[N+](=O)[O-])Oc2ccc(O)c(O)c21,4.39% (active)
2,O=c1ccn2nc3ccccc3c2[nH]1,93.1% (inactive)
3,CC/C(=C(/c1ccc(OCCN(C)C)cc1)c1ccc(OC(=O)CCCCCCCCC(=O)c2c(C)[nH]c(/C=C3\N=C(c4ccc[nH]4)C=C3OC)c2C)cc1)c1ccccc1,76.7% (inactive)
4,ON1CCCC1,82.3% (inactive)
5,COc1cc2c(O)n(CCCn3ccnc3)c3c4cnc5cccc(c(=O)c3c2cc1OC)c54,6.68% (active)
6,CCCCCC(/C=N\NC(=S)N/N=C/C(=C/c1ccccc1)CCCCC)=C\c1ccccc1,68.8% (inactive)
7,COc1ccc(/C=N/NC(=O)Cn2c(Cc3cccc4ccccc34)nc3ccccc32)cc1,93.2% (inactive)
8,O=C(N/N=C/c1cccc(O)c1)c1ccc(C(F)(F)F)nc1Nc1cccc(C(F)(F)F)c1,-30.4% (active)
9,O=c1nc2c(-c3nc4ccccc4s3)n[nH]n2c2sc3c(c12)CCCC3,99.4% (inactive)
10,CCC(=O)OC1=C(C)SC2=NC(c3ccc(Cl)c(Cl)c3)=CC(c3cc(OC)c(OC)c(OC)c3)N21 (centres undefined),97.8% (inactive)
11,COC1=CC(c2ccc[nH]2)=N/C1=C\c1[nH]c(C)c(C(=O)OCc2ccccc2)c1C,-8.78% (active)
12,O=C(Cc1ccc(/C=C/C(=O)c2ncc[nH]2)cc1)Nc1ccc(C(F)(F)F)cc1,-5.94% (active)
13,CCc1ccc(Oc2c(-c3ccc(OCc4ccc(Cl)cc4)cc3O)n[nH]c2C(F)(F)F)cc1,-6.99% (active)
14,CNC(=O)NCC1OC(n2cnc3c(NC(=O)Nc4ccccc4)ncnc32)C(O[Si](C)(C)C(C)(C)C)C1O[Si](C)(C)C(C)(C)C (centres undefined),23.5% (inactive)
15,O=C(CN1CCOCC1)Nc1ccc(-c2nc3ccccc3s2)cc1,101% (inactive)
16,O=C(Nc1ccc(Cl)cc1)c1cc2ccccc2cc1OP(=O)(O)O,37.3% (inactive)
17,O=c1c2sc3ccccc3c2nnn1-c1ccc(F)c(Cl)c1,73.7% (inactive)
18,Cn1cccc1/C=C1/SC(=S)N(CCc2ccc(O)cc2)C1=O,1.22% (active)
19,CN(C)CCOC(=O)C(C)(C)C,89.7% (inactive)
20,O=C(/C=C/c1ccccc1)c1cccc(OCCCOc2cccc(C(=O)/C=C/c3ccccc3)c2)c1,82.3% (inactive)

row,SMILES,growth
1,O=C1c2ccc3c4c5ccc(c24)C(=O)N1CCCOCCCCOCCCNCc1ccc(cc1)CNCCCOCCCCOCCCN(C3=O)C5=O,-61.1% (active)
2,O=C(NNc1ccc(-c2ccccc2)nn1)c1ccccc1,98.8% (inactive)
3,CC1=C([Se]CC(OC(=O)CC[Se]c2ccccc2)C(=O)NCCCCCC(=O)OCc2ccccc2)C(=O)c2ccccc2C1=O (centres undefined),15.5% (inactive)
4,O=C(NC(=S)Nc1ccc(-c2nc3ccccc3[nH]2)cc1)c1ccc2ccccc2c1,40.7% (inactive)
5,CN(C)CCNc1nc2c3cc(Cl)ccc3nn2c2ccccc12,56.1% (inactive)
6,COc1cc2nc3c(=O)n(-c4ccc(C#N)cc4)cnn3c(=O)c2cc1OC,92.1% (inactive)
7,COc1ccc(NC(=O)c2sc3nc(C)c(C(=O)/C=C/c4cccc(OC)c4)cc3c2N)cc1,33.6% (inactive)
8,CCC(CC)COC(=O)c1ccc(O)c(O)c1,8.36% (active)
9,COc1cc(-c2nc(-c3nnc(-c4ccc(F)c(Cl)c4)o3)c3ccccn23)cc(OC)c1OC,56.4% (inactive)
10,C[C@@H](c1ccc2c(c1)[nH]c1ccc(Cl)cc12)c1nc2ccccc2[nH]1,91.3% (inactive)
11,COC(=O)c1ccccc1C(=O)c1c(C)cc(C)cc1C,84.6% (inactive)
12,CC1=CC[C@@H]2C(C)(C)C(=O)CC[C@@]2(C)[C@@H]1COc1ccc2ccc(=O)oc2c1,85.9% (inactive)
13,C=C(CNCCc1ccc(O)cc1)[C@@H]1CC[C@]2(CO)CC[C@]3(C)[C@H](CC[C@@H]4[C@@]5(C)CCC(NCCO)C(C)(C)[C@@H]5CC[C@]43C)[C@@H]12 (some centres undefined),-46.4% (active)
14,COc1cc(-c2nc3sc4c(c3c(=O)[nH]2)CCCCCC4)cc(OC)c1OC,-19.3% (active)
15,CN(C)CCCn1c(=O)c2ccccc2c2cnc3[nH]ccc3c21,5.9% (active)
16,Cc1ccc(C(=O)N2C/C(=C/c3ccccc3)C(=O)/C(=C/c3ccccc3)C2)cc1,73.7% (inactive)
17,N#C/C(=C/c1cc([N+](=O)[O-])ccc1Cl)C(N)=O,91.7% (inactive)
18,Cc1ccc(NC2=C(Cl)C(=O)c3nc(C)ccc3C2=O)cc1,-10.8% (active)
19,C=CC(=O)Nc1cccc(-c2nc(SC)nc(Nc3ccccc3OC)c2C#N)c1,14.1% (inactive)
